Measurements taken from PMC4336329 (PLoS ONE, 2015).
The campaign covered roughly 310,000 compounds. About 14,000 (4.5%) showed an effect of 50% or more. Effects have a minus sign here. This is one part of a sample in which strong results are shown more often than they occur.

target: human ether-à-go-go-related gene (hERG) potassium channel (human, UniProt Q12809); experiment: primary screen, population patch clamp on CHO cells stably expressing hERG; higher = less effect of the substance
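Further: peak tail current of the secondary pulse compared with the same well before compound.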

Sequence of human ether-à-go-go-related gene (hERG) potassium channel (Q12809 whole entry, looked up): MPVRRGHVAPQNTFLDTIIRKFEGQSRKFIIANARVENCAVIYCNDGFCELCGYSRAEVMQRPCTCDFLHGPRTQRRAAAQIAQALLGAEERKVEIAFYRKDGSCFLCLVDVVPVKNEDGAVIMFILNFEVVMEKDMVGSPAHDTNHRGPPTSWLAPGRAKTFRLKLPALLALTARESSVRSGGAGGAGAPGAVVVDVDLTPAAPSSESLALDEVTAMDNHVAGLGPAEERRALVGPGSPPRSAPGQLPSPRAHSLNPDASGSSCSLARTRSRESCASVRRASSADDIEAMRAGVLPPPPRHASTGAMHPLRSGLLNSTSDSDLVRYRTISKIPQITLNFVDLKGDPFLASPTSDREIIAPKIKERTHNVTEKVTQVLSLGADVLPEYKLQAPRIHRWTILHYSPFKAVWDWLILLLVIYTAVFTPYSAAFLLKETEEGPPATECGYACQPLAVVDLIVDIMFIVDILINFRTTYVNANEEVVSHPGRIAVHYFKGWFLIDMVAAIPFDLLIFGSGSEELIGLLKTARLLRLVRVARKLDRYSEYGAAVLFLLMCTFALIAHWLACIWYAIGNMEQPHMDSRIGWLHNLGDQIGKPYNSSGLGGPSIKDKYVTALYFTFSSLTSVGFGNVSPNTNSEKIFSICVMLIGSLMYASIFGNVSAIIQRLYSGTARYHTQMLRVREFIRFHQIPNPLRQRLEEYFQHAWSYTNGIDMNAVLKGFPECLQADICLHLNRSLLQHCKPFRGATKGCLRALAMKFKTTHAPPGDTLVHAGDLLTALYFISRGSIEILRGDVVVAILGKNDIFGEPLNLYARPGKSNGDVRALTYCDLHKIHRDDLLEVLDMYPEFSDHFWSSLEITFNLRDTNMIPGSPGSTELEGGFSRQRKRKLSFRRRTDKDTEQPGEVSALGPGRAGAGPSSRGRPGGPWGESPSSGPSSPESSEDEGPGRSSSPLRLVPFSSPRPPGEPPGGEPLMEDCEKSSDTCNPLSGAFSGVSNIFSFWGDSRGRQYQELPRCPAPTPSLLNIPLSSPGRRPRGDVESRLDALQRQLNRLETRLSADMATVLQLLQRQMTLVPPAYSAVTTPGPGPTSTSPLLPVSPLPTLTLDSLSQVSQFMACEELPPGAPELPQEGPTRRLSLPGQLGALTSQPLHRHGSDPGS

SMILES | hERG current change (%, negative = inhibition) at 10uM [%]
COCCCNCCCCOc1ccc(Br)cc1Cl.O=C(O)C(=O)O | -67.1
Cc1ccc(C2CC(=O)Nc3c2ccc2ccccc32)cc1[N+](=O)[O-] (stereo not drawn) | 6.65
O=C(C1CCC(=O)N(C2CC2)C1)N1CCN(c2ccc(Cl)cc2)CC1 (stereo not drawn) | -38.1
c1ccc2c(NCCCN3CCOCC3)c3ccccc3nc2c1 | -66.6
Cc1ccc(CN2CCN(/N=C/c3cc(Br)cc(Br)c3O)CC2)cc1 | 5.09
CSc1ncc(Cl)c(C(=O)Nc2ccc(C)c(C)c2)n1 | 13.4
CCN(CC)P(=O)(Nc1ccc([N+](=O)[O-])cc1)c1c(C)nn(CCC#N)c1NC(=O)c1ccc(Cl)cc1Cl (stereo not drawn) | 3.17
CCCc1nnc(SCC(=O)Nc2ccc(OCC)cc2)n1N | -3.79
Cc1cnn(-c2cc(N/N=C/c3ccc(F)cc3)ncn2)c1 | 5.69
Cc1ccc(Cn2nnnc2CN2CCC(NC(=O)c3ccc(Br)cc3)CC2)cc1 | -44.7
COc1ccccc1Oc1ccc(N2CC(C(=O)OCC(=O)c3ccccc3)CC2=O)cc1 (stereo not drawn) | 18
COc1ccc(N(CC(=O)NCc2ccccc2OC)S(=O)(=O)c2ccccc2[N+](=O)[O-])c(OC)c1 | 3.17
O=C(NC1CC(=O)c2sccc21)c1ccc(Cl)cc1Cl (stereo not drawn) | -35.6
CCn1ccnc1CN1CCCC(C(=O)c2ccc3c4c(cccc24)CC3)C1 (stereo not drawn) | -77.4
Cc1ccc(N2CN(CCC3=CCCCC3)CNC2=S)cc1 | 18
CC(=O)N(CCCCN1C(=O)c2ccccc2C1=O)c1ccc(C)cc1 | -34.5
CS(=O)(=O)N1CCN(c2ccccc2NC(=O)c2ccc(Br)o2)CC1 | -36.3
O=C(NC1CCCCC1)N1CCN(c2ccc([N+](=O)[O-])cc2)CC1 | -92.4
O=C(c1ccco1)N1CCCN(Cc2cn[nH]c2-c2ccc(-c3ccccc3)cc2)CC1 | -59.3
OCC1(Cc2ccc(Cl)cc2)CCN(Cc2ccc(Oc3ncccn3)cc2)CC1 | -74.1
COc1ccc(C2=NN(C(=O)CN3CCOCC3)C(c3nc4ccccc4[nH]3)C2)cc1 (stereo not drawn) | -8.74
CC1CCCCC1NC(=O)c1ccc2c(c1)OCCO2 (stereo not drawn) | 3.51

SMILES | hERG current change (%, negative = inhibition) at 10uM [%]
Cc1cc(C)c(S(=O)(=O)N2CCN(C(=O)c3ccc4c(c3)OCO4)CC2)c(C)c1 | -31.4
O=C(Nc1cnn(Cc2ccc(F)cc2)c1)C(c1ccccc1)c1ccccc1 | -30.1
CC(=O)Nc1ccc(NC(=O)CC2SC(=O)N(CC(=O)c3ccccc3)C2=O)cc1 (stereo not drawn) | 7.25
COCCNC(=O)c1onc(CSc2nc3ccccc3[nH]2)c1C(=O)NCCOC | -14.3
O=C(CCS(=O)(=O)c1ccc(Br)s1)NC1CCCC1 | 6.05
Cc1sc2nc(SCc3ccc(C(=O)O)cc3)n(Cc3ccco3)c(=O)c2c1C | -59.2
O=C(c1noc2c1CCCC2)N1CCCC(N2CCN(c3ccccc3F)CC2)C1 (stereo not drawn) | -28
Cc1ccc(C(C)C)c(OCCn2ccnc2C)c1.O=C(O)C(=O)O | -35.1
O=C(O)CCC(=O)N1CCN(S(=O)(=O)c2ccc3ccccc3c2)CC1 | 25.6
Cc1ccc(OCc2nnc(SCC(=O)c3ccccc3)n2Cc2ccco2)cc1 | -47.1
Cc1ccc(-n2c(-c3ccccc3)n[nH]c2=S)cc1 | 15.6
CCCCn1c(=O)n(C)c(=O)c2c3c(sc21)COC(C)(C)C3 | -11.1
CC(Oc1ccccc1)C(=O)N1CCN(c2ccc(N3CCCCCC3)nn2)CC1 (stereo not drawn) | -52.7
COc1cc(/C=N/NC(=O)CCc2n[nH]c(=O)[nH]c2=O)ccc1O | -0.627
CCCc1nnc(NC(=O)c2c(O)c3cccc4c3n(c2=O)CCC4)s1 | -2.48
N#CC(C#N)=Cc1c[nH]c(=O)c(C#N)c1Nc1ccccc1 | 16.1
Cc1cc(C)c(NC(=O)CSc2nnc(-c3ccncc3)n2Cc2ccco2)c(Cl)c1 | -52.7
CCOc1ccccc1C(=O)Nc1ccc2nc(N3CCN(c4ncccn4)CC3)cc(C)c2c1 | -8.08
CSCCC(NC(=O)c1ccccc1Br)C(=O)NNC(=O)c1csc(N2CCOCC2)n1 (stereo not drawn) | -33.5
CCOC(=O)c1ccc(N2C(=O)C3CC=C(C)CC3C2=O)cc1 (stereo not drawn) | 7.74
C=CCNC(=O)c1ccc(OC)cc1 | -12
CCCN=C(C)c1c(-c2ccccc2)[nH]n(-c2nc3ccccc3s2)c1=O | -7.79

SMILES | hERG current change (%, negative = inhibition) at 10uM [%]
Cc1ccccc1-n1nc2c(c1NC(=O)c1ccc3c(c1)OCO3)CS(=O)(=O)C2 | -17.6
Cc1cc(C(=O)OCC(=O)NCc2ccc3c(c2)OCO3)c2ccccc2n1 | -27.5
Cc1ccccc1NC(=O)NC1CCCCCCC1 | 8.64
CN(C(=O)Cc1c(C(=O)O)n(C)c2ccccc12)c1ccc(F)cc1 | 19.8
O=C1c2ccccc2CN1CCSC(=S)N1CCOCC1 | -8.59
COc1ccc(CCNC(=O)c2cc3sccc3n2C)cc1OC | -6.67
CC1C(=O)C(C)C(c2ccc([N+](=O)[O-])cc2)NC1c1ccc([N+](=O)[O-])cc1 (stereo not drawn) | -46
Cc1nc2n(c(=O)c1CCN1CCC(c3noc4cc(F)ccc34)CC1)CCCC2 | -68
CC(=O)Nc1ccc(N2CCN(Cc3ccccc3)CC2)cc1 | -14.6
COc1cc(C(=O)NCCCN(C)C)ccc1OCC(=O)Nc1cccc(C(F)(F)F)c1 | -59.1
Cn1nc(C(=O)Nc2cccc(S(=O)(=O)N3CCCC3)c2)c2ccccc2c1=O | -4.87
C/C(=N\NC(=O)c1nnn(-c2nonc2N)c1-c1ccc2c(c1)OCO2)c1cccs1 | 5.22
Cc1c(C(=O)NCc2cccnc2)sc2nc(-c3ccc(F)cc3)cn12 | -40.4
COc1ccc(N2CCN(C(=O)CSc3nnc4c(C)cc5cc(C)ccc5n34)CC2)cc1 | -21.2
O=S(=O)(/N=C(/NC(=S)Nc1ccccc1)c1ccccc1)c1ccc(Cl)cc1 | 18.9
CCOC(=O)N1CCC(NC(=O)c2cccc3c2C(=O)N(CCOC)C3)CC1 | -1.34
Cc1ccccc1-c1noc(CCC(=O)NCc2ccco2)n1 | -2.05
CC(C)n1c(N2CCN(S(=O)(=O)c3cccc([N+](=O)[O-])c3)CC2)nc2ccccc21 | -71
Cc1ccc(NC(=O)/C(=C\c2cccc([N+](=O)[O-])c2)NC(=O)c2cccs2)cc1 | -1.85
COc1ccc(N(CC(=O)Nc2cc(Cl)ccc2C)S(=O)(=O)c2c(C)noc2C)cc1 | 16.7
Cc1cc(C)nc(SCc2ccc(C(=O)N/N=C/c3ccc(C(=O)O)cc3)cc2)n1 | 28.6
COc1ccc(OC)c(S(=O)(=O)N2CCN(Cc3ccccc3)CC2)c1 | 2.05

SMILES | hERG current change (%, negative = inhibition) at 10uM [%]
COc1ccccc1OCc1nnc(SCC(=O)NCc2ccco2)n1-c1ccccc1 | -9.19
CCN1CCN(c2ccc(S(=O)(=O)N3CCOCC3)cc2NC(=O)c2ccc(F)cc2Cl)CC1 | -35.7
O=C(NCc1ccccc1F)C1CCC(=O)N(Cc2ccc(Cl)cc2)C1 (stereo not drawn) | -42.1
CCCn1nc(NC(=O)CC(C)C)c2cc3ccccc3nc21 | 12
O=[N+]([O-])c1cccc(CSc2nc3ccccc3[nH]2)c1 | -15.6
Nc1c(C(=O)CSc2nnc(Nc3ccc(F)cc3)s2)c(=O)[nH]c(=O)n1C1CC1 | 0.202
COc1cccc(C(=O)Nc2ccccc2F)c1 | 8.37
NC(=O)N/N=C/c1cn(-c2ccccc2)nc1-c1cccs1 | -38.8
Cn1cc(CN2CCCC(C(=O)c3ccc(-c4ccccc4)cc3)C2)cn1 (stereo not drawn) | -34.4
Cc1ccc(-c2cc(-c3ccccc3)cc(-c3ccccc3)[n+]2-c2ccccc2C(=O)O)cc1.[O-][Cl+3]([O-])([O-])[O-] | -21.5
CCc1ccc2[nH]c(=O)c(CN(CCCN3CCOCC3)C(=O)Nc3ccc(Cl)cc3)cc2c1 | -65.6
C=CCn1c(COc2ccccc2F)nnc1SCC(=O)N1CC(=O)Nc2ccccc21 | -22.6
Cc1cc(C)c2nc(N(CCCN(C)C)C(=O)c3ccc(S(=O)(=O)N4CCCCCC4)cc3)sc2c1.Cl | -20.3
O=C(CCNC(=O)c1ccc([N+](=O)[O-])cc1)Nc1ccc(S(=O)(=O)N2CCOCC2)cc1 | 2.67
Cc1ccc(C#CC[N+](C)(C)CC#Cc2ccccc2)cc1.[Br-] | -75.9
CCOC(=O)CN1C(=N)N(c2nc(NC(C)C)nc(NC(C)C)n2)CC1=O | -73.8
CCCCN(CCCNC(=O)c1ccc(CS(=O)(=O)c2ccc(OC)cc2)o1)Cc1ccccc1 | -67.4
CCOC(=O)C1CCN(Cc2nc3ccc([N+](=O)[O-])cc3c(=O)n2-c2ccc(OC)cc2OC)CC1 | -53.8
Cc1ccc(C(=O)Nc2cccc(C(F)(F)F)c2)cc1NC(=O)c1cnnc2ccccc12 | -5.9
O=C1CN(CC(=O)Nc2ccc(SC(F)F)cc2)CCN1 | -32.6
COc1ccc(-n2cnc3c(sc4nc(N5CCOCC5)c5c(c43)CCCC5)c2=O)cc1 | 21.3
